This note sets out measurements from PubChem BioAssay (Tox21).

“And” between values parts separate entries of the source, which are not always exact repeats. Equal values may be shown once. Inconclusive results are not listed. The source made the active and inactive calls. Unless noted, calls come from the whole dose curve; as a rule, active = well fitted curve in the direction sought with a large enough effect in the repeat runs; inconclusive = weak or mixed curves; inactive = no such curve, though single readings can be large; an effect the other way counts as inactive or inconclusive.

Experiment [1] can be described thus: qHTS assay to identify aromatase inhibitors - cell viability counter screen (AID 743084).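 Note: cells stimulated with testosterone during compound exposure; nearly all actives have a fitted effect of over 55% in size.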 Note: potency is the fitted concentration of half-maximal effect. For orientation: Quantitative high-throughput screening tests each substance at several concentrations.
Experiment [2] addresses Aryl hydrocarbon receptor (Homo sapiens) (UniProt P35869). In words: qHTS assay to identify small molecule that activate the aryl hydrocarbon receptor (AhR) signaling pathway (AID 743085).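 Note: HG2L7.5c1 human HepG2 liver cells with stably integrated DRE-driven firefly reporter; series mostly up to about 70 µM; nearly all actives have a fitted effect of over 15% in size.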 Summed up:
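Compounds were tested in HepG2 hepatocellular carcinoma cells harbouring a stably integrated luciferase gene under control of 20 DREs. Increased reporter signal after 24 h treatment at 37C was taken as AhR activation.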

Experiment [3] in a line: qHTS assay to identify small molecule that activate the aryl hydrocarbon receptor (AhR) signaling pathway - cell viability counter screen (AID 743086). Note: nearly all actives have a fitted effect of over 45% in size. Note: potency is the fitted concentration of half-maximal effect. Summed up:
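Cytotoxicity counter screen: CellTiter-Fluor signal (30 min, 37 C) in 4000 HepG2 cells/well carrying the DRE-luciferase reporter, following 24 h compound exposure at 37 C.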

Experiment [4] in a line: qHTS assay to identify small molecule antagonists of the peroxisome proliferator-activated receptor gamma (PPARg) signaling pathway - cell viability counter screen (AID 743194). Note: nearly all actives have a fitted effect of over 55% in size. Note: potency is the fitted concentration of half-maximal effect. An outline of the steps:
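Viability was measured as CellTiter-Glo luminescence in GeneBLAzer PPARg UAS-bla HEK293H cells. These cells had been exposed 17 h at 37 C to compounds together with rosiglitazone at 50 nM final, with the beta-lactamase readout taken in the same wells.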

Experiment [5] in a line: qHTS assay for small molecule agonists of the antioxidant response element (ARE) signaling pathway (AID 743202; active = well fitted activation curve with a large enough effect in the signal ratio in the repeat runs, not every such curve was filed as active; the % refers to the signal ratio; note: potency is the fitted concentration of half-maximal effect). Summed up:
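Quantitative high-throughput format in HepG2 cells bearing an integrated ARE-beta-lactamase reporter. Compound exposure lasted 16 h at 37 C, and fluorescence was read 2 h after adding LiveBLAzer B/G substrate at room temperature.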

The nature of experiment [6]: qHTS assay for small molecule agonists of the antioxidant response element (ARE) signaling pathway - cell viability counter screen (AID 743203; calls by dose curve; note: nearly all actives have a fitted effect of over 55% in size; note: potency is the fitted concentration of half-maximal effect). An outline of the steps:
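ARE-bla HepG2 cells were plated, rested 5 h at 37C/5% CO2, then exposed to compounds in DMSO for 16 h. Viability was read as CellTiter-Glo luminescence after 30 min at room temperature, in the same wells as the ARE screen.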

Experiment [7] is described as follows: qHTS assay for small molecule activators of the heat shock response signaling pathway - cell viability counter screen (AID 743209). Note: nearly all actives have a fitted effect of over 50% in size. Summed up:
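HSE-bla HeLa cells plated overnight, then exposed to Tox21 compounds (23 nL in DMSO) for 5 h at 37 C. After the bla reporter read, CellTiter-Glo was added in the same wells and luminescence read after 30 min at room temperature.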

The nature of experiment [8]: qHTS assay for small molecule activators of the heat shock response signaling pathway (AID 743210; active = well fitted activation curve with a large enough effect in the signal ratio in the repeat runs, with a control signal flat, not every such curve was filed as active; the % refers to the signal ratio;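 note: HeLa cells with beta-lactamase reporter driven by heat shock elements; series mostly up to about 63 µM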). Summed up:
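HeLa HSE-bla cells, overnight plating; cpd in DMSO 5 h, 37 C; LiveBLAzer B/G FRET substrate 2.5 h RT; fluorescence intensity read.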

A short description of experiment [9]: qHTS assay to identify small molecule agonists of the peroxisome proliferator-activated receptor delta (PPARd) signaling pathway - cell viability counter screen (AID 743211). Note: nearly all actives have a fitted effect of over 55% in size. Note: potency is the fitted concentration of half-maximal effect. Summed up: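 Counter screen for cytotoxicity run in parallel with the PPARd reporter screen. Beta-lactamase reporter HEK293H cells exposed to compounds 17 h; ATP-based CellTiter-Glo luminescence quantified viability.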

The target in experiment [10] is Peroxisome proliferator-activated receptor delta (Homo sapiens) (UniProt Q03181). In words: qHTS assay to identify small molecule agonists of the peroxisome proliferator-activated receptor delta (PPARd) signaling pathway (AID 743212; calls by dose curve). An outline of the steps:
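HEK293H PPARd-bla cells; 5 h preincubation 37 C/5% CO2; compound (DMSO) 37 C; LiveBLAzer B/G FRET substrate 2 h RT; fluorescence intensity.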

A short description of experiment [11]: qHTS assay to identify small molecule antagonists of the peroxisome proliferator-activated receptor delta (PPARd) signaling pathway - cell viability counter screen (AID 743213). Note: nearly all actives have a fitted effect of over 50% in size. Note: potency is the fitted concentration of half-maximal effect. Summed up: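 Cytotoxicity counter screen: CellTiter-Glo luminescence read 30 min after addition, in the same wells as the reporter assay. There, PPARd UAS-bla HEK293H cells (3000/well) were treated 17 h at 37 C with compound and 300 nM L165041.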

Experiment [12] deals with Peroxisome proliferator-activated receptor delta (Homo sapiens) (UniProt Q03181). In words: qHTS assay to identify small molecule antagonists of the peroxisome proliferator-activated receptor delta (PPARd) signaling pathway (AID 743215; active = well fitted inhibition curve with a large enough effect in the signal ratio in the repeat runs, not every such curve was filed as active; the % refers to the signal ratio;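 note: cells stimulated with agonist L165041 at 300 nM final during compound exposure; series mostly up to about 62 µM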). Summed up:
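PPARd-bla HEK293H cells (UAS-bla reporter) preincubated 5 h, then given compound plus 300 nM final L165041 agonist for 17 h at 37 C. Beta-lactamase activity read by LiveBLAzer B/G FRET substrate fluorescence after 2 h at room temperature.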

Experiment [13] in a line: qHTS assay to identify small molecule agonists of the farnesoid-X-receptor (FXR) signaling pathway - cell viability counter screen (AID 743218). Note: nearly all actives have a fitted effect of over 45% in size. Note: potency is the fitted concentration of half-maximal effect. Summed up:
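FXR-UAS-bla HEK 293T cells exposed to compounds for 16 h at 37C. Cytotoxicity read in the same wells by CellTiter-Glo luminescence after 30 min at room temperature, following the beta-lactamase FRET read.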

For experiment [14], the target named is Vitamin D3 receptor (Homo sapiens) (UniProt P11473). The experiment in a line: qHTS assay to identify small molecule agonists of the vitamin D receptor (VDR) signaling pathway (AID 743222; calls by dose curve). Summed up:
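VDR-bla cells plated 4 h at 37 C, then exposed to compounds for 16 h at 37 C. Beta-lactamase reporter activity measured by fluorescence after 2 h room-temperature loading with LiveBLAzer B/G FRET substrate.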

For experiment [15] the target is unchanged. The experiment in a line: qHTS assay to identify small molecule antagonists of the vitamin D receptor (VDR) signaling pathway (AID 743223; active = well fitted inhibition curve with a large enough effect in the signal ratio in the repeat runs, not every such curve was filed as active; the % refers to the signal ratio). Summed up:
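Cells carrying a VDR-driven beta-lactamase reporter (VDR-bla) were co-treated with compound and 3 nM final 1alpha,25-dihydroxyvitamin D3 for 16 h at 37C; reporter activity was measured as FRET substrate fluorescence after 2 h at room temperature.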

Experiment [16] addresses Peroxisome proliferator-activated receptor gamma (Homo sapiens) (UniProt P37231). The experiment in a line: qHTS assay to identify small molecule agonists of the peroxisome proliferator-activated receptor gamma (PPARg) signaling pathway (AID 743094; active = well fitted activation curve with a large enough effect in the signal ratio in the repeat runs, not every such curve was filed as active; the % refers to the signal ratio). An outline of the steps: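 GeneBLAzer PPARg UAS-bla HEK293H cells were plated, rested 5 h, then exposed to compounds for 17 h at 37C. Beta-lactamase activity was read by LiveBLAzer B/G FRET substrate fluorescence after 1 h at room temperature.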

The target of experiment [17] is Bile acid receptor (Homo sapiens) (UniProt Q96RI1). In words: qHTS assay to identify small molecule antagonists of the farnesoid-X-receptor (FXR) signaling pathway (AID 743217; active = well fitted inhibition curve with a large enough effect in the signal ratio in the repeat runs, not every such curve was filed as active; the % refers to the signal ratio; note: potency is the fitted concentration of half-maximal effect). Summed up:
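FXR-UAS-bla HEK 293T cells (beta-lactamase reporter) given compound plus chenodeoxycholic acid (50 uM final), 16 h at 37C. LiveBLAzer B/G FRET substrate added for 2 h at room temperature; fluorescence read.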

The target is the same in experiment [18]. In words: qHTS assay to identify small molecule agonists of the farnesoid-X-receptor (FXR) signaling pathway (AID 743220; active = well fitted activation curve with a large enough effect in the signal ratio in the repeat runs, not every such curve was filed as active; the % refers to the signal ratio). An outline of the steps:
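Beta-lactamase reporter under UAS control in GeneBLAzer FXR HEK 293T cells (5000/well) measured with LiveBLAzer FRET substrate after 2 h at room temperature. Compound exposure lasted 16 h at 37C.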

Experiment [19] can be described thus: qHTS assay to identify small molecule antagonists of the farnesoid-X-receptor (FXR) signaling pathway - cell viability counter screen (AID 743221; active = well fitted cell-killing curve with a large enough effect in the repeat runs, not every such curve was filed as active; note: nearly all actives have a fitted effect of over 50% in size; note: potency is the fitted concentration of half-maximal effect). Summed up: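 Multiplexed counter screen: viability of FXR-bla HEK 293T cells under agonist stimulation by chenodeoxycholic acid (50 uM, final) and test compound for 16 h at 37 C, measured by CellTiter-Glo luminescence in the reporter wells.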

For experiment [20], the target named is Peroxisome proliferator-activated receptor gamma (Homo sapiens) (UniProt P37231). In words: qHTS assay to identify small molecule antagonists of the peroxisome proliferator-activated receptor gamma (PPARg) signaling pathway (AID 743191; calls by dose curve; note: series mostly up to about 63 µM; nearly all actives have a fitted effect of over 30% in size). Summed up:
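Beta-lactamase reporter under UAS control in HEK293H PPARg-bla cells; compound treatment 17 h at 37C. Read-out: fluorescence intensity after 1 h room-temperature incubation with LiveBLAzer B/G FRET substrate.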

Chain of Peroxisome proliferator-activated receptor delta (Homo sapiens) (Q03181 whole entry, looked up): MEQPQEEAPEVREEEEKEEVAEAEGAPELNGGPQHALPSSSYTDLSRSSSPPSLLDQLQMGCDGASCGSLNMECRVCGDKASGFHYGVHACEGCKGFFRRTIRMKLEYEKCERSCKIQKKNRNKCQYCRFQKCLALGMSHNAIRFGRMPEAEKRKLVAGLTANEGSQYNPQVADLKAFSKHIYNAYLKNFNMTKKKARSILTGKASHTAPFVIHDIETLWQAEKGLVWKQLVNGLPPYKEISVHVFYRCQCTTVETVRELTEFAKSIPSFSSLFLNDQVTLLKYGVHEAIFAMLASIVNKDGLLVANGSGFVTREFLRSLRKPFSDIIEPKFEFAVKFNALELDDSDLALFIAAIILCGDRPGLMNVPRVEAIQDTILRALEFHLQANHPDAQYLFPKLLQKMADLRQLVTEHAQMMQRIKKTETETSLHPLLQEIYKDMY
Chain of Aryl hydrocarbon receptor (Homo sapiens) (P35869 whole entry, looked up): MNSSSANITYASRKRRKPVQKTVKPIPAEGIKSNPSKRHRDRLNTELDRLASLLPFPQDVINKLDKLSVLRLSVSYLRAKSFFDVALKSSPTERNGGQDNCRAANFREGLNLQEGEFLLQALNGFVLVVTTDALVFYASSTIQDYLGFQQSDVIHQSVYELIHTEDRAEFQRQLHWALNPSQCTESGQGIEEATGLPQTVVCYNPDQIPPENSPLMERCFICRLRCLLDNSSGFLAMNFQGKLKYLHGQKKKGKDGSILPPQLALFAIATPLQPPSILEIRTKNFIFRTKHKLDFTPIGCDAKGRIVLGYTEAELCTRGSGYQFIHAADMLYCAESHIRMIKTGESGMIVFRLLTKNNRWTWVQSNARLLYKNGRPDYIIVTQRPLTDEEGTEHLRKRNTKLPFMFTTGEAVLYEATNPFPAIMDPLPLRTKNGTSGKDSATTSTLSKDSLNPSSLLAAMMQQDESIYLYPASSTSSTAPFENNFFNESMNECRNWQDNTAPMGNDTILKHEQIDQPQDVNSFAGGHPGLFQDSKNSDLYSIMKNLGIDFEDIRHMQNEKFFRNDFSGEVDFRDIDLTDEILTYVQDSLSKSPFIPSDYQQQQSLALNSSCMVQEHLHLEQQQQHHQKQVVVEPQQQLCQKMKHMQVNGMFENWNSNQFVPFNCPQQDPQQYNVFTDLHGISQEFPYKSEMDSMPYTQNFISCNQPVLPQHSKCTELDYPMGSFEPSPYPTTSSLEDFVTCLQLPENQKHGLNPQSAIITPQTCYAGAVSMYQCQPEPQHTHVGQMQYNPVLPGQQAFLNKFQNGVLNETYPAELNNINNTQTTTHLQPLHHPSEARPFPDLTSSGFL
Chain of Bile acid receptor (Homo sapiens) (Q96RI1 whole entry, looked up): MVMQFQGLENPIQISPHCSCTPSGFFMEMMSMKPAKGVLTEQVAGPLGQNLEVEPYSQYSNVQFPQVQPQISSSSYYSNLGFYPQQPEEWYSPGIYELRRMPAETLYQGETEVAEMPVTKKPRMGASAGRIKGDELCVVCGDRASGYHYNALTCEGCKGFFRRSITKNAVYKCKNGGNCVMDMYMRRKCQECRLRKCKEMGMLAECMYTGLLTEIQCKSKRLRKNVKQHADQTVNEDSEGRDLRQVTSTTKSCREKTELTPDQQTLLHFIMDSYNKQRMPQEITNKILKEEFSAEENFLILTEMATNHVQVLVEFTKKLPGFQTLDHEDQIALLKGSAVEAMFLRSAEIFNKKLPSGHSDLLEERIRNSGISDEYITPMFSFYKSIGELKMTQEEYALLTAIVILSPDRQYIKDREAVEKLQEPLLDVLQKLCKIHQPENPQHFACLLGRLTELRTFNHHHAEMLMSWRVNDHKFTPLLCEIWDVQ
Chain of Vitamin D3 receptor (Homo sapiens) (P11473 whole entry, looked up): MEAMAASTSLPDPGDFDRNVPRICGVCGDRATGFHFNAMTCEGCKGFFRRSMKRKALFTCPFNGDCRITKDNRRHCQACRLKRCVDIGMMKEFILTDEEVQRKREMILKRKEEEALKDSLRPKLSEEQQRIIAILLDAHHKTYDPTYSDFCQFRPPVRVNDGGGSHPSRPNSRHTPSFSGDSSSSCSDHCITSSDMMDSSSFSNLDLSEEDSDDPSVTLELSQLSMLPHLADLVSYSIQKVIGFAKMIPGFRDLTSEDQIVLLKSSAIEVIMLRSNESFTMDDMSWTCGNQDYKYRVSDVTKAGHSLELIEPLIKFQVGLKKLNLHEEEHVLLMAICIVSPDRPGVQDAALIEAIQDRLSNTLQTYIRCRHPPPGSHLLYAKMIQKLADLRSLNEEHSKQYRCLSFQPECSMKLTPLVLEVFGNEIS
Chain of Peroxisome proliferator-activated receptor gamma (Homo sapiens) (P37231 whole entry, looked up): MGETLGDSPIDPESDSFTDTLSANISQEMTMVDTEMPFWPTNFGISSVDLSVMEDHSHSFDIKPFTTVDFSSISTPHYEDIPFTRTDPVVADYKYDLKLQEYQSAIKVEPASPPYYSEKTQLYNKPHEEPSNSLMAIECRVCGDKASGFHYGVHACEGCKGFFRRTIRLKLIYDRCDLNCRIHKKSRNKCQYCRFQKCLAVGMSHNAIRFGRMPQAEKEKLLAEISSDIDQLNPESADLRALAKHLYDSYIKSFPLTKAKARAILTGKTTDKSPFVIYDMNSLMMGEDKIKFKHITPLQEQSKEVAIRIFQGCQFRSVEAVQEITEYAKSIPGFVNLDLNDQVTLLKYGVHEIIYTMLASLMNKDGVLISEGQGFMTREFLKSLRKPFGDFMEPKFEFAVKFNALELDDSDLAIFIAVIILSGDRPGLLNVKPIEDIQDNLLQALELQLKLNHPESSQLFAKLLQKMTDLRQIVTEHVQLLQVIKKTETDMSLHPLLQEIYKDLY

In the case of `OCCNCCO`, the Potency result in [1], in experiment [2], in experiment [3], in experiment [4], in [5] and in experiment [6] was “inactive” throughout. The Potency result in experiment [7], in [9], in experiment [11] and in experiment [13] was “inactive” each time. In addition, the call in experiment [8], in experiment [10], in experiment [12], in [14] and in experiment [15] was inactive.

In the case of `CCC(Cc1c(I)cc(I)c(N)c1I)C(=O)O` (centres undefined), the Potency result in [1], in [2], in experiment [3], in [4], in experiment [6] and in experiment [7] was “inactive” throughout. Also, the Potency entry in experiment [9], in experiment [11], in experiment [17], in [13] and in experiment [19] was “inactive” each time. The outcome in experiment [16], in experiment [8], in experiment [12], in experiment [18] and in experiment [14] was inactive. Also, in experiment [5], the Potency was 23.6 µM (active).

Turning to `CN(C)CCCN1c2ccccc2Sc2ccc(Cl)cc21`, the Potency in [1] was 68.6 µM (active); in experiment [3], 30.6 µM (active); in experiment [4], 38.9 µM (active) and 26.6 µM (active); in experiment [6], 24.3 µM (active) and 29.8 µM (active); in experiment [9], 11 µM (active) and 23.7 µM (active); in experiment [11], 13.8 µM (active) and 18.8 µM (active). The Potency is 49 µM (active) and 26.6 µM (active) in experiment [17]; 21.9 µM (active) and 26.6 µM (active) in [13]; 43.6 µM (active) and 26.6 µM (active) in experiment [19]. The Potency entry in experiment [2] and in experiment [7] was “inactive” in each case. Moreover, in experiment [18], the outcome was inactive.

In the case of `CCCCCCCCCCC(CO)CCCCCCCC` (centres undefined), the Potency result in experiment [1], in [2], in [3], in experiment [4], in experiment [5] and in experiment [6] was “inactive” each time. In addition, the Potency entry in experiment [7], in experiment [9], in [11] and in experiment [13] was “inactive” each time. Moreover, the compound was classed as inactive in experiment [16], in experiment [8], in experiment [10], in experiment [12], in [14] and in experiment [15].

Turning to `COc1ccc(C(=O)c2ccccc2O)c(O)c1`, the Potency result in experiment [1], in [2], in [3], in experiment [5], in experiment [6] and in experiment [7] was “inactive” in each case. Also, the Potency result in [9], in experiment [11], in experiment [13] and in experiment [19] was “inactive” each time. The compound was classed as inactive in experiment [16], in experiment [8], in [10] and in [12].

In the case of `O=C(O)CCCCCCCCCCCC(=O)O`, the Potency entry in experiment [1], in experiment [3], in [20], in [4], in experiment [5] and in experiment [6] was “inactive” in each case. Further, the Potency result in [7], in experiment [9], in experiment [11], in experiment [17], in experiment [13] and in experiment [19] was “inactive” each time. For the same compound, the compound was classed as inactive in experiment [16], in experiment [8], in experiment [10], in experiment [12], in experiment [18] and in [14]. Further, the compound was classed as inactive in experiment [15].

Consider `C=CCCCCCCCCCC`, for which the Potency result in experiment [1], in [3], in experiment [20], in [4], in experiment [5] and in [6] was “inactive” throughout. The Potency entry in [7], in experiment [9], in experiment [11] and in experiment [13] was “inactive” each time. The compound was classed as inactive in experiment [16], in experiment [8], in experiment [10] and in experiment [12].

For the compound `CC(C)[C@@H]1CC[C@@H](C)CC1=O`, the Potency entry in experiment [1], in [2], in experiment [3], in experiment [4], in [5] and in [6] was “inactive” each time. Besides, the Potency entry in [7], in experiment [9], in experiment [11] and in experiment [13] was “inactive” in each case. For the same compound, the compound was classed as inactive in experiment [16] and in [8].
